Results on nine compounds are retold here after PubChem BioAssay (NCATS).

Results filed as inconclusive are left out. Activity calls are given as the source filed them. Unless noted, the call rests on the fitted dose curve; in most records, active means well fitted curve in the direction sought with a large enough effect; inconclusive means small, poorly fitted or top-dose-only effect, or another doubt; inactive means no such curve, though single readings can be large; an effect the other way counts as inactive or inconclusive.

In test [1] the target is Catechol O-methyltransferase (Homo sapiens) (UniProt P21964). Kind of test: Confirmatory Screen for Target Class Profiling of Small Molecule Inhibitors of Methyltransferases (AID 1745852; calls by dose curve; further: potency means the concentration at half of the fitted maximal effect; on activity change, negative = inhibition: on the % scale 0 is the no-effect control and ±100 the full control effect). The conditions noted are these: MTase-Glo luminescence, SAH detection, recombinant enzyme; measured here: COMT max response; stronger effect = lower value.
Test [2] deals with Guanidinoacetate N-methyltransferase (Homo sapiens) (UniProt Q14353). The description is as above. Particulars: MTase-Glo luminescence, SAH detection, recombinant enzyme; activity change, negative = inhibition: at 57.3 µM (top of the series).
The target of test [3] is Nicotinamide N-methyltransferase (Homo sapiens) (UniProt P40261). The test is described as above. The conditions noted are these: MTase-Glo luminescence, SAH detection, recombinant enzyme; measured here: NNMT max response; stronger effect = lower value.
The target in test [4] is Phenylethanolamine N-methyltransferase (Homo sapiens) (UniProt P11086). The test is described as above. Particulars: MTase-Glo luminescence, SAH detection, recombinant enzyme; measured here: PNMT max response; stronger effect = lower value.
The target in test [5] is DNA dC->dU-editing enzyme APOBEC-3G (Homo sapiens) (UniProt Q9HC16). Kind of test: qHTS for inhibitors of Vif-A3G interactions: Validation (AID 588379). Further: 0% is about no effect. The conditions noted are these: Vif-A3G protein interaction assay; series mostly up to 46.1 µM. The essentials: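 Yellow fluorescence (Ex 488, Em 500-530) of Vif-coexpressing HeLa A3G-eYFP cells, scanned by Acumen cytometer, reports blocked A3G degradation. Cells plated at 700/well overnight at 37 deg C before compound addition, then a further overnight compound incubation at 37 deg C.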
(In general: Quantitative high-throughput screening tests each substance at several concentrations.)

Test [6] is described as follows: NCATS anti-infectives library activity on the primary C. elegans qHTS viability assay (AID 1745855; calls by dose curve; further: potency means the concentration at half of the fitted maximal effect). Particulars: C. elegans worm area imaging, day 7; series mostly up to 41.8 µM. The essentials:
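Titration-based screen in worms: eggs hatched overnight in M9, L1 larvae fed TOP10 capsules in S medium with compound, incubated 21 °C for 7 days; fluorescent objects gated by size and intensity at days 0, 3 and 7.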

Test [7] concerns the target Glucocorticoid receptor (Homo sapiens) (UniProt P04150). Kind of test: GR-GFP Redistribution (AID 450;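 active means compounds whose dose series gives a full or clear partial fitted curve of increased nuclear translocation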; further: potency means the concentration at half of the fitted maximal effect). The conditions noted are these: U2OS GR-GFP nuclear translocation, laser cytometry, 2 h.
Test [8] shares this target. Kind of test: GR-EFC Redistribution (AID 451; calls by dose curve; further: potency means the concentration at half of the fitted maximal effect). Particulars: CHO-K1 GR-EFC translocation, beta-gal luminescence, 2 h. Summed up: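 CHO-K1 cells expressing nuclear EA and GR-ED fragments of b-gal; compounds titrated up to 46 uM final, 2 h at 37 C. GR nuclear translocation read as complemented b-gal luminescence after 1 h RT detection.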
The target of test [9] is Luciferin 4-monooxygenase (Photinus pyralis) (UniProt P08659). Briefly: Biochemical firefly luciferase enzyme assay for NPC (AID 624030). Further: nearly all actives have a fitted effect of over 70% in size. Further: potency means the concentration at half of the fitted maximal effect.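 On activity change, negative = inhibition: purified P. pyralis luciferase at 10 nM with luciferin and ATP substrate; 0% = DMSO and -100% = full luciferase inhibition by PTC124 control.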 Particulars: purified P. pyralis luciferase, luminescence, 5 min; series mostly up to 58.6 µM. The essentials: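 Purified P. pyralis luciferase at 10 nM in 50 mM Tris Acetate (final), luminescence read within 5 minutes of enzyme addition to compounds. Activity normalised to PTC124 versus DMSO; concentration-response curves classed by r2, magnitude and activity.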

Test [10] is described as follows: S16 Schwann cell PMP22 intronic element firefly luciferase assay (AID 624032). Further: nearly all actives have a fitted effect of over 30% in size. Further: potency means the concentration at half of the fitted maximal effect.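 On activity change, negative = inhibition: plate controls were DMSO for no effect and PTC124 positive control mean for full effect.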 The conditions noted are these: S16 rat Schwann cells, PMP22 element FLuc, 24 h; series mostly up to 57.5 µM. The essentials: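 Rat S16 Schwann cells stably carrying firefly luciferase driven by a PMP22 intronic element, in 10% FBS, treated 24 h at 37 C. ONE-Glo luminescence normalized to PTC124 control and DMSO (0%); curves classed by r2, magnitude and activity.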

The subject of the next test is AS120. Briefly: qHTS profiling for inhibitors of Plasmodium falciparum proliferation (AID 504749). Further: nearly all actives have a fitted effect of over 60% in size. Further: potency means the concentration at half of the fitted maximal effect. The conditions noted are these: P. falciparum in erythrocytes, SYBR Green DNA, 72 h; series mostly up to 28.7 µM. Summed up: (§1)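 SYBR Green fluorescence (ex 485 nm, em 535 nm) reports parasite DNA after 72 h compound exposure of infected red cells at 0.3% parasitemia, 2.5% hematocrit; signal normalized to 0.29 uM artemisinin and vehicle wells.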

Another test deals with CP203. The description is as above. The conditions noted are these: P. falciparum in erythrocytes, SYBR Green DNA, 72 h; series mostly up to 28.7 µM. The essentials: as §1
In another test the test system is CP250. Described as above. The conditions noted are these: P. falciparum in erythrocytes, SYBR Green DNA, 72 h; series mostly up to 28.7 µM. Summed up:
as §1

The subject of the next test is CP297. The description is as above. Particulars: P. falciparum in erythrocytes, SYBR Green DNA, 72 h; series mostly up to 28.7 µM. The essentials: as §1
The subject of the next test is CP315. Described as above. The conditions noted are these: P. falciparum in erythrocytes, SYBR Green DNA, 72 h; series mostly up to 28.7 µM. Summed up:
as §1

The next test relates to CP325. The test is described as above. Particulars: P. falciparum in erythrocytes, SYBR Green DNA, 72 h; series mostly up to 28.7 µM. The essentials: as §1
A further test has as its system CP329. Described as above. The conditions noted are these: P. falciparum in erythrocytes, SYBR Green DNA, 72 h; series mostly up to 28.7 µM. The essentials:
as §1

A further test has as its system FAB9. Described as above. The conditions noted are these: P. falciparum in erythrocytes, SYBR Green DNA, 72 h; series mostly up to 28.7 µM. Summed up:
as §1

In a further test the test system is SC27B. The description is as above. The conditions noted are these: P. falciparum in erythrocytes, SYBR Green DNA, 72 h; series mostly up to 28.7 µM. The essentials:
as §1

A further test relates to W2. Described as above. Particulars: P. falciparum in erythrocytes, SYBR Green DNA, 72 h; series mostly up to 28.7 µM. Summed up:
as §1

Luciferin 4-monooxygenase (Photinus pyralis), sequence (P08659 whole entry, looked up): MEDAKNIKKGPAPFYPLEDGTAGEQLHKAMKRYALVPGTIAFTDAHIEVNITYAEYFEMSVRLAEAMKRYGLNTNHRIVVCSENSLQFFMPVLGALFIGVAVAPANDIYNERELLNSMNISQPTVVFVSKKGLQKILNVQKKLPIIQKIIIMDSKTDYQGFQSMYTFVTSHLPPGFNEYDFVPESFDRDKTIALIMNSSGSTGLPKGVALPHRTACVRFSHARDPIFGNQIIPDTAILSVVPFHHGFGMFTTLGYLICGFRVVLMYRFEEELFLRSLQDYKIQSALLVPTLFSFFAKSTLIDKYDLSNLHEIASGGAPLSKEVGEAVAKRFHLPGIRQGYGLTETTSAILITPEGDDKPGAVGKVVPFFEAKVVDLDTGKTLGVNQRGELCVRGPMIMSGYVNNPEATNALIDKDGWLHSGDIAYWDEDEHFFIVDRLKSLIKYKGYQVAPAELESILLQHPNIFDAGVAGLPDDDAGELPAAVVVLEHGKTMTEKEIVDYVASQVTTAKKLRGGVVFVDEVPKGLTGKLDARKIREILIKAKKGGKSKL
Glucocorticoid receptor (Homo sapiens), sequence (P04150 whole entry, looked up, the tested form may be a part): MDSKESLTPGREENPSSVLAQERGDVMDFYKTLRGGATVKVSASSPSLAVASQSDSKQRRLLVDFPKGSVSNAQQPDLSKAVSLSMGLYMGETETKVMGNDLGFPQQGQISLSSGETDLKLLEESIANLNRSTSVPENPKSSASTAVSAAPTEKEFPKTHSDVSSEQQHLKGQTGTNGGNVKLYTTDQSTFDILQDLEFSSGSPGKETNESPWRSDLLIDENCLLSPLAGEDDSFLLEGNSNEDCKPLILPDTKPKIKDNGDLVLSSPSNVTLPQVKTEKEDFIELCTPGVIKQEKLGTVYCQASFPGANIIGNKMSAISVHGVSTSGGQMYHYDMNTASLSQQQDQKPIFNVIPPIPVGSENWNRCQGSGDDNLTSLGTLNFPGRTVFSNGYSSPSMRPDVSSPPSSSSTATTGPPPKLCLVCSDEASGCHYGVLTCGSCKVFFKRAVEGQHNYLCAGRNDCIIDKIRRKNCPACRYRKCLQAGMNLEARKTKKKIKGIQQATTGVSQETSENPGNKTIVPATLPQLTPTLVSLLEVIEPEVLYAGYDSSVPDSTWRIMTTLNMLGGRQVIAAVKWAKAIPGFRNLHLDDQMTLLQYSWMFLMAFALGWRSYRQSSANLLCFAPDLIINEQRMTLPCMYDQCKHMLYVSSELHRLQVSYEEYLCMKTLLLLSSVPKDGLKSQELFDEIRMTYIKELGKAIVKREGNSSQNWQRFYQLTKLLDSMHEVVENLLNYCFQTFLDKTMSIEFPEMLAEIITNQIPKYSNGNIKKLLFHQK
Catechol O-methyltransferase (Homo sapiens), sequence (P21964 whole entry, looked up): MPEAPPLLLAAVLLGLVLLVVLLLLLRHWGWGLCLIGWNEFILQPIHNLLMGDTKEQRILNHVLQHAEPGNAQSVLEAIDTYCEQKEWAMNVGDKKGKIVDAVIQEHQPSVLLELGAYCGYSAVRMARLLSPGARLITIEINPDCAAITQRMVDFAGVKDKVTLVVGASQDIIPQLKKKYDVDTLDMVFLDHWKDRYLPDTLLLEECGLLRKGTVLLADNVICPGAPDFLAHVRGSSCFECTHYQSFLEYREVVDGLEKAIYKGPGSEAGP
Nicotinamide N-methyltransferase (Homo sapiens), sequence (P40261 whole entry, looked up): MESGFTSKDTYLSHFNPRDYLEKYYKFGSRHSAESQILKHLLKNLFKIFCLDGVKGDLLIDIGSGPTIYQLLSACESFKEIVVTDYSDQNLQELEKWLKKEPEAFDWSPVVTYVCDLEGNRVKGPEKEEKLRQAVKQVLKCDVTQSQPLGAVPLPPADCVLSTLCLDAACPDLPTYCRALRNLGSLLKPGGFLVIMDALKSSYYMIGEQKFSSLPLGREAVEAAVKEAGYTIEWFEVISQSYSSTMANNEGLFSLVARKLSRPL
DNA dC->dU-editing enzyme APOBEC-3G (Homo sapiens), sequence (Q9HC16 whole entry, looked up): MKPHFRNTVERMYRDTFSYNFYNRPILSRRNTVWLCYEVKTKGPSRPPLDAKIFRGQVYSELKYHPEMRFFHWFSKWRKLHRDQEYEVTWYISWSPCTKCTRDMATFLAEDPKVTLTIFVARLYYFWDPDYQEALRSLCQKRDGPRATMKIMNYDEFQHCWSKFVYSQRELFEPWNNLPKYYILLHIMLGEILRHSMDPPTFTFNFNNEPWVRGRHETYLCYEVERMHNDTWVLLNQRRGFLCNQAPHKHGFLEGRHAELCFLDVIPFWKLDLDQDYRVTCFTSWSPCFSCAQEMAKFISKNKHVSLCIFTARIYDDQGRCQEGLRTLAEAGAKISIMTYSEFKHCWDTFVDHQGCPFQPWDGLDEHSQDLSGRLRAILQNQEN
Phenylethanolamine N-methyltransferase (Homo sapiens), sequence (P11086 whole entry, looked up): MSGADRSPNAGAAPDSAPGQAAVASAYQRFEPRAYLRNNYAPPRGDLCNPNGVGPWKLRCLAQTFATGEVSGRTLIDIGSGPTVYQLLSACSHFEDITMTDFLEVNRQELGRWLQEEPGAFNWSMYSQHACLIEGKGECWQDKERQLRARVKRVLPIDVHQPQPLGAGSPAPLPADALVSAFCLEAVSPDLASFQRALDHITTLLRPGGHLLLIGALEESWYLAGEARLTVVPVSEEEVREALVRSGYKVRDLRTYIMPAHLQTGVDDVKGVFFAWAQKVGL

Turning to `COc1cc2c(NC3CCN(C4CCCCC4)CC3)nc(N3CCCN(C(C)C)CC3)nc2cc1OCCCN1CCCCC1`, the activity in test [1] was -2.63%; in [3], -10.6%; in test [4], -1.48%. Besides, in test [2], the activity change, negative = inhibition came out at 5.88%.

As for `O=C(/C=C/c1ccc(CN(CCO)CCc2c[nH]c3ccccc23)cc1)NO`, the activity in test [1] was 18.9%; in test [3], -12.8%; in [4] it was -2.68%. Moreover, in test [2], the Potency is 34.3 µM (active).

For `C=C[C@@](C)(O)CC[C@@H]1[C@@]2(C)CCCC(C)(C)[C@@H]2CC[C@@]1(C)O`, the outcome in test [5] is “inactive”.

For the compound `O=C(/C=C\n1cnc(-c2cc(C(F)(F)F)cc(C(F)(F)F)c2)n1)NNc1cnccn1`, the Potency in test [6] is 25.8 µM (active).

Turning to `CCC[C@H](NC(=O)/C(C#N)=C/c1cccc(Br)n1)c1ccccc1`, the Potency in test [6] was 4.09 µM (active).

For `C[C@@]12C(=O)OC(=O)[C@]1(C)[C@H]1CC[C@@H]2O1`, the Potency in test [7] is 2.63 µM (active); in test [8], > 20.6 µM (inactive); in [10], 0.616 µM (active); in the test with AS120, 3.55 µM (active); in the test with CP203, 2.56 µM (active); in the test with CP250, 3.16 µM (active). In addition, the Potency in the test on CP297 is 3.22 µM (active); in the test on CP315, 5.73 µM (active); in the test with CP325 it was 3.61 µM (active); in the test on CP329, 2.56 µM (active); with SC27B, 2.82 µM (active); with W2, 2.28 µM (active). The Potency result (in test [9]; in the test on FAB9) was “inactive” each time.

`CN(CCOc1ccc(C[C@H](Nc2ccccc2C(=O)c2ccccc2)C(=O)O)cc1)c1ccccn1`: the Potency in [7] and in test [8] was > 46 µM (inactive) in each case. In addition, the outcome in test [5] is “inactive”.

On to `C=C1CCC2[C@](C)(CO)C(O)CC[C@]2(C)C1C/C=C1/C(=O)OCC1O` (some centres undefined), for which the Potency result (in test [9]; in the test with CP297; in the test on CP315; in the test with CP325; with CP329; with FAB9) was “inactive” in each case. In addition, the Potency result in the test on SC27B is “inactive”. Also, the Potency in test [10] is 14.4 µM (active); in the test on CP250 it was 12.6 µM (active).

As for `CC(/C=C1\SC(=S)N(CC(=O)O)C1=O)=C\c1ccccc1`, the Potency in test [9] was 6.42 µM (active). For the same compound, the Potency entry (in [10]; in the test on AS120; in the test on CP203; in the test on CP250; in the test on CP297; with CP315) was “inactive” in each case. In addition, the Potency result with CP325, with CP329, with FAB9, with SC27B and in the test on W2 was “inactive” in each case.
